# High-throughput results from PubChem BioAssay.
# Sampled rows, rich in hits. Any-hit rate of the full collection: about 3.9%.
# CCHFV vOTU inh – CCHFV vOTU protease inhibition; 370,000 compounds, 0.55% hits; Pep-AMC fluorescence; inhibition, % at 11.5 µM; in the data active = inhibition above about 30%; note: 0% = vehicle wells with enzyme and 100% = no enzyme wells
# Anthrax LF inh2 – anthrax lethal factor protease inhibition | P15917 | multiplex microsphere protease cleavage assay, LF | inhibition, % at 10 µM | 360,000 compounds, 0.12% hits | AID 588501; note: plate controls were buffer without enzyme for full effect and enzyme alone for no effect
# Target sequence (P15917 whole entry, looked up): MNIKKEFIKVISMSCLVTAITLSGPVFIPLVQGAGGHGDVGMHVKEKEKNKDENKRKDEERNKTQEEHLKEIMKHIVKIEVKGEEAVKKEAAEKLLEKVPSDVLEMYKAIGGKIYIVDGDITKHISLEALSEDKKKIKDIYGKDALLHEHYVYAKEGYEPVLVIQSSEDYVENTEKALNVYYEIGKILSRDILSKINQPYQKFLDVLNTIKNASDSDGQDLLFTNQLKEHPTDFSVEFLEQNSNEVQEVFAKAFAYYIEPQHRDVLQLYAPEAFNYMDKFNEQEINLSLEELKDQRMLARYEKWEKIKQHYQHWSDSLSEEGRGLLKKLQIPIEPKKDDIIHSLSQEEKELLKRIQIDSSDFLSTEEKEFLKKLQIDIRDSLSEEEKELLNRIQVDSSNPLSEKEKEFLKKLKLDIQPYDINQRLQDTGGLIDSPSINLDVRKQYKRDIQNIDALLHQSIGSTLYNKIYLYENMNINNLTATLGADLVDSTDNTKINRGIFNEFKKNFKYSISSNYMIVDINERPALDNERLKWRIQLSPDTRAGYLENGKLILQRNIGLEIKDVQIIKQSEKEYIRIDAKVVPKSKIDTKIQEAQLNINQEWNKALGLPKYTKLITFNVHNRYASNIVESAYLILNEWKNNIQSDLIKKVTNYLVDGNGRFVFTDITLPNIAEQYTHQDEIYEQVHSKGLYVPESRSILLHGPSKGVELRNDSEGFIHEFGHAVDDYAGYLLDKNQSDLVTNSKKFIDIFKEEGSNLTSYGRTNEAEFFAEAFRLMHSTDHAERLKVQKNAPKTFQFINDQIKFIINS
# 3CLpro inhibitor – SARS-CoV 3CLpro protease inhibition | P0C6X7 | recombinant SARS-CoV 3CLpro, quenched FRET peptide cleavage | inhibition, % at 6 µM | 290,000 compounds, 0.14% hits; in the data active = inhibition above about 12%
# BoNT F protease – inhibitors of Botulinum neurotoxin F light chain protease. AID 588497. 360,000 compounds, 0.22% hits. Multiplex microsphere protease cleavage assay, flow cytometry. inhibition, % at 10 µM; in the data active = inhibition above about 35%, passing the limit was not always enough; inconclusive = no clear call, values can overlap the other calls; note: plate controls were buffer without enzyme for full effect and enzyme alone for no effect
# BoNT-A LC inh2 – BoNT A light chain protease inhibition; multiplex microsphere protease substrate cleavage, flow cytometry; inhibition, % at 10 µM; 360,000 compounds, 0.17% hits; note: plate controls were buffer without enzyme for full effect and enzyme alone for no effect
# Bead autofluor – compound fluorescence in toxin protease inhibitor counterscreen; compound autofluorescence counterscreen, microsphere flow cytometry; stronger effect = higher value; fluorescence intensity (no concentration beside the values); 360,000 compounds, 3.1% hits; AID 624483; in the data active = fluorescence intensity above about 16000; inconclusive = no clear call, values can overlap the other calls
# * = called active by the depositor; ? = inconclusive; / = no result given. Cut-off read from the data, not from the text of the source, unless noted: active = inhibition above about 30%; inconclusive = no clear call, values can overlap the other calls; inactive = below that.
SMILES,CCHFV vOTU inh,Anthrax LF inh2,3CLpro inhibitor,BoNT F protease,BoNT-A LC inh2,Bead autofluor
Cc1c(C(=O)N2CCOCC2)sc(NC(=O)Cc2ccccc2)c1C#N,-10,0,1,-4,0,4524
C=CCN1CC(c2nc3ccccc3n2Cc2cccc3ccccc23)CC1=O (stereo not drawn),-2,-1,-4,-3,-1,19853*
Cc1ccc(NC(=O)C2CCN(S(C)(=O)=O)CC2)cc1,10,3,3,-9,?,22760*
CC(C)(C)C(=O)Cn1nnc(-c2ccc(C(F)(F)F)cc2)n1,-9,-7,4,-5,-1,6036
COc1cccc(CN2CC(C(=O)N3CCCCCC3)CCC2=O)c1 (stereo not drawn),-9,0,-1,-14,-4,6404
CCc1cc2c(SCC(=O)c3ccccc3)ncnc2s1,6,-5,3,-14,-1,3179
COCCCn1c(=S)[nH]c2ccc(N3CCOCC3)cc2c1=O,-12,0,/,7,6,18662*
O=C(CN1C(=O)c2ccccc2S1(=O)=O)N1CCOCC1,/,-8,3,9,10,20391*
c1cncc(-c2nn3c(Cn4nnc5ccccc54)nnc3s2)c1,-1,0,-1,3,1,16144*
CCSc1nnc(NC(=O)c2cccs2)s1,7,2,4,0,1,22159*
COc1cc2c(cc1CNC[C@H]1O[C@@H](n3ccc(N)nc3=O)[C@H](O)[C@@H]1O)OCO2,-9,0,/,-8,-1,2988
C=CCOc1ccc(/C(CC)=N/O)c(OC)c1,-2,-2,3,1,?,23301*
COc1cc2c(cc1NC(=O)CCCCCN1C(=O)CCC1=O)oc1ccccc12,-8,0,-2,-2,0,24230*
CC(=O)OCCCN1C(=O)c2ccc(Br)cc2C1=O,3,-10,0,1,?,22144*
COC(=O)c1ccc(N2CCC(C)CC2)c(N)c1,5,-6,-4,-2,2,22414*
CC(=O)Nc1nc(COc2ccc3ccccc3c2)cs1,5,-8,1,-1,-2,23460*
O=C1CC(N2C(=O)/C(=C/C=C/c3ccccc3)SC2=S)C(=O)N1c1ccccc1 (stereo not drawn),-5,35*,-5,21,64*,2114
c1ccc2c(c1)OCC(c1nn3c(Cn4nnc5ccccc54)nnc3s1)O2 (stereo not drawn),7,2,1,1,?,16268*
Cc1nn(CC(=O)Nc2ccc(C(=O)N(C)C)cc2)c(=O)c2ccccc12,-9,0,3,5,3,19106*
O=C(CN1CCC(C(=O)c2ccc(F)cc2)CC1)Nc1ccc(F)cc1,1,-1,1,6,0,8496
O=C(CCN1C(=O)/C(=C/c2cccs2)SC1=S)N1CCCCC1,7,18,6,17,17,5473
N#CC1=C(SCC(=O)NC2CC2)NC(=O)C(C#N)C12CCCCC2 (stereo not drawn),2,1,3,3,2,20178*
CCOc1cc(-c2nc(-c3ccc(C)nc3OC)no2)cc(OCC)c1OCC,-2,-7,-1,-3,0,5845
CCOC(=O)C1C(=O)C=C(/C=C/c2ccccc2)CC1c1ccc(Cl)cc1 (stereo not drawn),8,-4,4,-4,?,16539*
CCCCn1c(CN2CCN(c3ccccc3)CC2)nc2c1c(=O)n(C)c(=O)n2C,/,2,2,7,0,5771
SMILES,CCHFV vOTU inh,Anthrax LF inh2,3CLpro inhibitor,BoNT F protease,BoNT-A LC inh2,Bead autofluor
CCN1CCCc2cc(CN(CCN3CCOCC3)C(=O)Nc3ccc(C)c(C)c3)ccc21,3,-2,4,-9,-2,20262*
CCn1nc(C)c(CNC(=O)c2cc(COc3ccc(C)nc3)on2)c1C,17,-2,2,0,-2,6551
C/C(N)=C(/C#N)C(=O)CSc1nc2ccc(C)cc2[nH]1,-6,-2,1,1,0,16421*
Cc1nc(SCC(=O)Nc2c(C)n(C)n(-c3ccccc3)c2=O)nc(C)c1C,-1,3,-4,4,0,2317
C=CCN(CC#CC1=CCCCC1)Cc1ccc(OC)cc1OC,15,/,/,/,/,/
Cc1ccc(OCc2nnc(SCC(N)=O)n2N)cc1,7,3,-3,3,1,5445
COc1ccc(S(=O)(=O)N(C)C[C@@H]2OCCCC[C@@H](C)Oc3ccc(NC(=O)NC(C)C)cc3C(=O)N([C@H](C)CO)C[C@@H]2C)cc1,3,-1,/,-3,0,3777
O=C(NCc1ccco1)c1cccc(S(=O)(=O)N2CCCC2)c1,-5,7,5,6,0,3677
CCOC(=O)C(=N/O)/C(C)=N/NC(=O)C(=O)Nc1cc(Cl)ccc1Cl,-4,-6,1,-15,-1,5280
COc1cc(NC(=S)N2CCN(C(=O)C3CCCO3)CC2)c(OC)cc1Cl (stereo not drawn),3,-1,2,0,0,2553
CC(Sc1nc2ccccc2[nH]1)C(=O)O (stereo not drawn),-5,1,5,5,1,23428*
COc1ccc(NC(=O)c2cccnc2Cl)c(S(=O)(=O)N2CCOCC2)c1,-8,0,0,4,2,22564*
CC(=O)NC1CCCCN(Cc2cccc(F)c2)C1=O (stereo not drawn),-10,/,/,/,/,/
COc1ccc2cc(C#N)c(NC(C)C)nc2c1,-39,-2,-3,-27,1,4539
O=C(CCN1CCCCC1)Nn1c(=S)[nH]c2ccccc2c1=O,1,-2,-2,-3,?,23257*
O=C(NCc1ccccc1)C1CCCN(c2cnccn2)C1 (stereo not drawn),11,2,5,4,-1,5145
Cc1ccc(C)c(NC(=O)CN(C)C(=O)[C@@H](NC(=O)c2ccc(C(C)(C)C)cc2)C(C)C)c1,3,-2,-2,-4,0,8988
CNC[C@H]1OCc2cnnn2CCCC(=O)N([C@@H](C)CO)C[C@@H]1C,0,/,/,/,/,/
CC(=O)Nc1ccc(S(=O)(=O)N2CCC(c3nc4ccc(C)cc4[nH]3)CC2)cc1,-2,-2,4,-4,-1,24362*
C#CCCN([C@@H](CC(C)C)C(=O)OC)S(=O)(=O)c1ccccc1Br,9,/,/,/,/,/
CN1CCN(S(=O)(=O)c2ccc(NC(=O)c3cccs3)cc2)CC1,5,4,4,6,0,3269
CCOC(=O)c1[nH]c2ccccc2c1NC(=O)c1ccc2c(c1)OCO2,-1,-2,-3,-4,0,4487
O=C(CNC(=O)c1ccccc1Cl)NCCc1cccs1,7,-4,/,-6,0,3031
COCCCn1c(Cc2ccccc2)nnc1SCC(=O)N1CCCCC1,-6,0,4,-2,-2,22748*
CC1CCN(S(=O)(=O)c2cc(Br)cc(C(=O)NC3=NCCS3)c2)CC1,5,0,4,-7,0,24164*
Cc1ccc([N+](=O)[O-])cc1S(=O)(=O)Nc1ccc(N2CCOCC2)cc1,-1,-5,-1,-10,0,4613
